Assay [1] deals with Glucocorticoid receptor (Homo sapiens) (UniProt P04150). Kind of assay: ATG_GR_TRANS: Attagene TRANS-FACTORIAL HepG2 Assay for human Glucocorticoid Receptor (GR) (AID 2282978; active means hit-call score of the fitted dose curve at least 0.9, where 1 is the maximum;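 further: activators score as hits since higher reporter transcript over DMSO is fitted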). Particulars: HepG2 Attagene TRANS GR reporter, mRNA transcription. The method in brief: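 Reporter transcript levels, detected by fluorescence after RT-PCR and capillary electrophoresis, served as the endpoint. HepG2 cells bearing transfected GAL4-UAS reporters responsive to NR-GAL4 chimeras were incubated with compound 24 h; DMSO defined baseline.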
Glucocorticoid receptor (Homo sapiens), sequence (P04150 whole entry, looked up, the tested form may be a part): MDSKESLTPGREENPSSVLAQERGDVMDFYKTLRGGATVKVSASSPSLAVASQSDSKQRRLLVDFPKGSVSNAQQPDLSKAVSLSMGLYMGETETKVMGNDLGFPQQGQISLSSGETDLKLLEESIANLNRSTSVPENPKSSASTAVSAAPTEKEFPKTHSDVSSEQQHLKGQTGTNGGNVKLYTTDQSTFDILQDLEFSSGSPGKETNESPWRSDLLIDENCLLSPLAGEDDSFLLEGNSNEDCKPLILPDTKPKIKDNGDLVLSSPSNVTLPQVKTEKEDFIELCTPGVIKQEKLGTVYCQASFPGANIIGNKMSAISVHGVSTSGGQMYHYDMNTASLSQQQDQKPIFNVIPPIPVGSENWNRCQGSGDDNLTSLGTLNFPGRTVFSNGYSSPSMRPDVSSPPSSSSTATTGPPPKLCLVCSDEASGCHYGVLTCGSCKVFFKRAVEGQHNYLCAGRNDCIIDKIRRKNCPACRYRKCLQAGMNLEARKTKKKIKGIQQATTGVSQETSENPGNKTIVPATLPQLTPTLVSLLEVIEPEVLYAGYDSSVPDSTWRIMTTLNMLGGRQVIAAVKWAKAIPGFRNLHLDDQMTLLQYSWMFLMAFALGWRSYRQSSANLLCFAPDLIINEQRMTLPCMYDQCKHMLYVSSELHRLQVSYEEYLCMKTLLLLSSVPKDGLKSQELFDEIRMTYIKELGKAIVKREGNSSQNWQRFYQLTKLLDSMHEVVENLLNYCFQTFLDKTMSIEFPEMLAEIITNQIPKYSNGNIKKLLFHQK

Assay [2] deals with Oxysterols receptor LXR-alpha (Homo sapiens) (UniProt Q13133). Kind of assay: ATG_LXRa_TRANS: Attagene TRANS-FACTORIAL HepG2 Assay for human Liver X Receptor alpha (LXRa) (AID 2282980; active means hit-call score of the fitted dose curve at least 0.9, where 1 is the maximum). The settings on record: HepG2 Attagene TRANS reporter, LXRa transactivation. The procedure, abridged: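 Read-out: reporter transcript levels by RT-PCR plus capillary electrophoresis, fluorescence intensity. Transiently transfected HepG2, exogenous NR-GAL4 chimera, GAL4-UAS reporters; 24 h compound exposure. Activity = increase over DMSO negative control.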
Oxysterols receptor LXR-alpha (Homo sapiens), sequence (Q13133 whole entry, looked up, the tested form may be a part): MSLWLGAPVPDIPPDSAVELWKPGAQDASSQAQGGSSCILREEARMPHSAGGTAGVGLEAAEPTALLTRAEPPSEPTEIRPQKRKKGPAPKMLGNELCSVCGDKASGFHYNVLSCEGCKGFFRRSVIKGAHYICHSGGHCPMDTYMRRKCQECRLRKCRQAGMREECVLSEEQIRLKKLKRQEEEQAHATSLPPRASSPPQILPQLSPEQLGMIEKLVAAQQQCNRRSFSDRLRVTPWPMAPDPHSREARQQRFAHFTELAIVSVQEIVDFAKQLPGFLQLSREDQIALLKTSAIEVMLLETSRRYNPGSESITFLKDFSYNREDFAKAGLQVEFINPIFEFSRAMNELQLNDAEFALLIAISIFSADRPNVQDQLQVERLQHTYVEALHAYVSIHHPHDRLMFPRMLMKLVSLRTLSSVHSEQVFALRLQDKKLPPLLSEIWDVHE

Assay [3] in a line: ATG_M_06_TRANS: Attagene TRANS-FACTORIAL HepG2 Assay for M06 Transcription Factor (Internal Marker) (AID 2282983; active means hit-call score of the fitted dose curve at least 0.9, where 1 is the maximum). Particulars: HepG2 Attagene TRANS M06 internal marker reporter. The procedure, abridged:
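Read-out: fluorescent reporter cDNA fragments resolved by capillary electrophoresis after RT-PCR and HpaI cut. Source cells were HepG2 carrying transfected multi-reporter GAL4 constructs, dosed 24 h. Increase over DMSO control analysed.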

A short description of assay [4]: ATG_M_32_TRANS: Attagene TRANS-FACTORIAL HepG2 Assay for M32 Transcription Factor (Internal Marker) (AID 2282984; active means hit-call score of the fitted dose curve at least 0.9, where 1 is the maximum;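 further: transcript level of a background control reporter unit measured by RT-PCR and capillary electrophoresis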). The settings on record: HepG2 Attagene TRANS M32 internal marker reporter. The method in brief: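 Read-out: fluorescent reporter cDNA fragments resolved by capillary electrophoresis after RT-PCR of total RNA. Transfected HepG2 cells were exposed to chemical for 24 h. Activity scored in the positive direction relative to DMSO.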

Assay [5] addresses Nuclear receptor subfamily 4 group A member 2 (Homo sapiens) (UniProt P43354). Kind of assay: ATG_NURR1_TRANS: Attagene TRANS-FACTORIAL HepG2 Assay for human Nuclear Receptor Related Protein 1 (NURR1) (AID 2282985; active means hit-call score of the fitted dose curve at least 0.9, where 1 is the maximum). The settings on record: HepG2 Attagene TRANS reporter, mRNA readout. The procedure, abridged: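 Read-out: reporter mRNA induction by RT-PCR plus capillary electrophoresis with fluorescence detection, after 24 h dosing of transfected HepG2 cells. Exogenous NR-Gal4 chimera activity drives GAL4-UAS reporter; activity fitted upward versus DMSO.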

Assay [6] deals with Transcriptional activator Myb (Homo sapiens) (UniProt P10242). Kind of assay: ATG_Myb_CIS: Attagene CIS-FACTORIAL HepG2 Assay for human Myeloblastosis (Myb) Proto-Oncogene Transcription Factor (AID 2282986). Particulars: HepG2 Attagene CIS-FACTORIAL Myb reporter transcription; actives raise or lower the signal. The procedure, abridged:
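Transiently transfected HepG2 cells, treated 24 h. Reporter mRNA quantified by RT-PCR/capillary electrophoresis; bidirectional fit relative to DMSO.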

Assay [7] concerns the target Myc proto-oncogene protein (Homo sapiens) (UniProt P01106). Kind of assay: ATG_Myc_CIS: Attagene CIS-FACTORIAL HepG2 Assay for human Myelocytomatosis (Myc) Proto-Oncogene Transcription Factor (AID 2282990). The settings on record: HepG2, Attagene cis-reporter transcription factor activity; actives raise or lower the signal. The procedure, abridged: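 Fluorescence intensity of reporter-specific cDNA fragments, separated by capillary electrophoresis, gives the signal. Transfected HepG2 cells carrying cis-promoter reporter constructs are incubated with compound for 24 h; DMSO serves as baseline.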

Assay [8] is described as follows: ATG_NRF2_ARE_CIS: Attagene CIS-FACTORIAL HepG2 Assay for human Nuclear Factor Erythroid 2 Related Factor 2 (NFR2) response to Antioxidant Response Elements (ARE) (AID 2282992). The settings on record: HepG2 Attagene ARE/NRF2 reporter, transcription factor activity; actives raise or lower the signal. The procedure, abridged: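 Endogenous transcription factor activity read out as reporter transcript levels (RT-PCR plus capillary electrophoresis, fluorescence) in transiently transfected HepG2 cells. Measured at 24 h after dosing; gain or loss of signal fitted versus DMSO.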

Assay [9] can be described thus: ATG_Oct_MLP_CIS: Attagene CIS-FACTORIAL HepG2 Assay for human Octamer-Binding Transcription Factor (Oct) (AID 2282993). Particulars: HepG2 Attagene cis-factorial Oct reporter, mRNA; actives raise or lower the signal. The procedure, abridged: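 Read-out: reporter mRNA via RT-PCR plus capillary electrophoresis of 6-FAM-labelled fragments. Transiently transfected HepG2, 24 h exposure, endogenous TF activity on cis elements. Gain or loss of signal fitted relative to DMSO.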

The target of assay [10] is Cellular tumor antigen p53 (Homo sapiens) (UniProt P04637). Kind of assay: ATG_p53_CIS: Attagene CIS-FACTORIAL HepG2 Assay for human p53 Transcription Factor (AID 2282994). Particulars: HepG2 p53 cis-element reporter, Attagene mRNA; actives raise or lower the signal. The procedure, abridged:
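Endogenous p53 activity read in transiently transfected HepG2 from a cis-element-driven reporter transcript after 24 h exposure. RNA reverse-transcribed, PCR-amplified, fluorescently labelled and sized by capillary electrophoresis; gain or loss fitted against DMSO baseline.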

Assay [11] can be described thus: BSK_3C_TissueFactor: BioMAP Diversity Plus: 3C Assay for Tissue Factor Biomarker Activity (AID 2282997). The settings on record: BioMAP 3C HUVEC, tissue factor biomarker readout; actives raise or lower the signal. The method in brief: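 HUVEC, 3C system, 24 h post-dose; Tissue Factor by ELISA; bidirectional fit vs DMSO baseline.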
Assay [12] can be described thus: BSK_3C_uPAR: BioMAP Diversity Plus: 3C Assay for Urokinase-type plasminogen activator receptor (uPAR) Biomarker Activity (AID 2282998). Particulars: BioMAP 3C HUVEC, uPAR biomarker ELISA; actives raise or lower the signal. The procedure, abridged:
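HUVEC primary cells; 24 h post-dose; uPAR by ELISA; gain or loss of signal fitted bidirectionally vs DMSO baseline.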
(In general: In an ELISA, binding on a coated surface is turned into a signal by an enzyme label.)

Assay [13] can be described thus: BSK_3C_VCAM1: BioMAP Diversity Plus: 3C Assay for Vascular cell adhesion molecule 1 (VCAM1) Biomarker Activity (AID 2282999). The settings on record: BioMAP 3C HUVEC, VCAM1 ELISA, cytokine-stimulated; actives raise or lower the signal. The method in brief:
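HUVEC primary cells, 24 h compound exposure; VCAM-1 by ELISA; gain/loss of signal fitted bidirectionally vs DMSO baseline.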

The nature of assay [14]: BSK_4H_Eotaxin3: BioMAP Diversity Plus: 4H Assay for Eotaxin 3 Biomarker Activity (AID 2283000).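 Further: CCL26 protein level quantified by ELISA in parallel with SRB cytotoxicity check.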 Particulars: primary human endothelial cells (HUVEC); actives raise or lower the signal. The procedure, abridged:
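Readout is Eotaxin-3 (CCL26) level by ELISA in primary human umbilical vein endothelial cells harvested 24 h after chemical exposure; activity fitted in both directions against DMSO control.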

Assay [15] addresses Hepatocyte nuclear factor 4-alpha (Homo sapiens) (UniProt P41235). Kind of assay: ATG_HNF4a_TRANS: Attagene TRANS-FACTORIAL HepG2 Assay for human Hepatocyte Nuclear Factor 4 alpha (HNF4a) (AID 2282982; active means hit-call score of the fitted dose curve at least 0.9, where 1 is the maximum). Particulars: HepG2 HNF4a transactivation reporter, mRNA readout. The procedure, abridged: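 Transient MRTU transfection of HepG2, 24 h dosing. Readout: reporter mRNA via RT-PCR + capillary electrophoresis, fluorescence; activity fit upward relative to DMSO control.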

The target in assay [16] is Nuclear respiratory factor 1 (Homo sapiens) (UniProt Q16656). Kind of assay: ATG_NRF1_CIS: Attagene CIS-FACTORIAL HepG2 Assay for human Nuclear Respiratory Factor 1 (NRF1) Orphan Gene (AID 2282987). The settings on record: HepG2 NRF1 cis-element reporter, Attagene multiplex; actives raise or lower the signal. The procedure, abridged:
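Cells (HepG2, transient MRTU transfection) are exposed to compound for 24 h, then RNA isolated and reporter mRNA amplified and fluorescently labelled. Fragments are separated by capillary electrophoresis; signal change is fitted bidirectionally relative to DMSO.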

Assay [17] can be described thus: ATG_NFI_CIS: Attagene CIS-FACTORIAL HepG2 Assay for human Nuclear Factor I (NFI) (AID 2282989). Particulars: HepG2 cis-regulatory reporter, NFI response element transcription; actives raise or lower the signal. The method in brief:
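Read-out: reporter mRNA via RT-PCR plus capillary electrophoresis with fluorescence detection. Transiently transfected HepG2 (endogenous TF activity on cis promoters), 24 h compound exposure; gain or loss of signal fitted against DMSO.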

Assay [18] is described as follows: ATG_NF_kB_CIS: Attagene CIS-FACTORIAL HepG2 Assay for human Nuclear Factor Kappa B (NF-kB) (AID 2282991). The settings on record: HepG2 Attagene cis-factorial NF-kB reporter mRNA; actives raise or lower the signal. The procedure, abridged:
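Measures mRNA induction of an NF-kB-responsive cis-element reporter in HepG2 cells transfected with multiple reporter units, sampled 24 h post-dosing; quantified by fluorescence after RT-PCR and capillary electrophoresis, fitted for activation or inhibition against DMSO.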

In assay [19] the target is Oxysterols receptor LXR-beta (Homo sapiens) (UniProt P55055). Kind of assay: ATG_LXRb_TRANS: Attagene TRANS-FACTORIAL HepG2 Assay for human Liver X Receptor beta (LXRb) (AID 2282981; active means hit-call score of the fitted dose curve at least 0.9, where 1 is the maximum). Particulars: HepG2 Attagene TRANS GAL4-LXRb reporter, mRNA. The method in brief:
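Readout: fluorescent reporter mRNA fragments resolved by capillary electrophoresis after RT-PCR. System: transiently transfected human HepG2, exogenous LXRb-Gal4 chimera driving GAL4-UAS reporter, 24 h dosing. Activity fitted upward against DMSO baseline.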

Results filed as inconclusive are left out. Calls of active or inactive are those of the source. How the source made its calls, unless noted: active means hit-call score of the fitted dose curve at least 0.9, where 1 is the maximum; inactive means score below 0.9.

Cellular tumor antigen p53 (Homo sapiens), sequence (P04637 whole entry, looked up): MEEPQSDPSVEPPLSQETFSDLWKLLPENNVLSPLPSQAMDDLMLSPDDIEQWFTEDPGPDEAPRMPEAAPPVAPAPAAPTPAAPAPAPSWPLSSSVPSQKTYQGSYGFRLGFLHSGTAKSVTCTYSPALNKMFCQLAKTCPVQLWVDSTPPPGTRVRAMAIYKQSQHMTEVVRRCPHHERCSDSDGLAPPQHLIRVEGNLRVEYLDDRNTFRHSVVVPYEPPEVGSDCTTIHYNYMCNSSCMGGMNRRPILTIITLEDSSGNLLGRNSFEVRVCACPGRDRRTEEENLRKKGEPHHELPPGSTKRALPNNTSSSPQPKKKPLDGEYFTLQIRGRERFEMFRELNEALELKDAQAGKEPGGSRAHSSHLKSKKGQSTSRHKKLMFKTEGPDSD
Oxysterols receptor LXR-beta (Homo sapiens), sequence (P55055 whole entry, looked up, the tested form may be a part): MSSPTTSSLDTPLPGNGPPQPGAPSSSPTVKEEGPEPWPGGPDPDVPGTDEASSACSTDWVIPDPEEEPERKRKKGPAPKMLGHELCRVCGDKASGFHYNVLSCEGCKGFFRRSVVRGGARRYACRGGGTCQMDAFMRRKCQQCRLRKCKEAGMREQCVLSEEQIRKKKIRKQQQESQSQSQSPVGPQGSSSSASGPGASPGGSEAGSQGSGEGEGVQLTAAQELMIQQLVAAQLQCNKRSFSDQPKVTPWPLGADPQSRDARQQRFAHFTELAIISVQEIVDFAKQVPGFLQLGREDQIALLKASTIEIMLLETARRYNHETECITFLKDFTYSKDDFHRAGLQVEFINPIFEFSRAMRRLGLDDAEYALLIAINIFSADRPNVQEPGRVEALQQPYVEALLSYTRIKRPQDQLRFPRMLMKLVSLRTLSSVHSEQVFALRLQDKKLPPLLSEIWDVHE
Hepatocyte nuclear factor 4-alpha (Homo sapiens), sequence (P41235 whole entry, looked up): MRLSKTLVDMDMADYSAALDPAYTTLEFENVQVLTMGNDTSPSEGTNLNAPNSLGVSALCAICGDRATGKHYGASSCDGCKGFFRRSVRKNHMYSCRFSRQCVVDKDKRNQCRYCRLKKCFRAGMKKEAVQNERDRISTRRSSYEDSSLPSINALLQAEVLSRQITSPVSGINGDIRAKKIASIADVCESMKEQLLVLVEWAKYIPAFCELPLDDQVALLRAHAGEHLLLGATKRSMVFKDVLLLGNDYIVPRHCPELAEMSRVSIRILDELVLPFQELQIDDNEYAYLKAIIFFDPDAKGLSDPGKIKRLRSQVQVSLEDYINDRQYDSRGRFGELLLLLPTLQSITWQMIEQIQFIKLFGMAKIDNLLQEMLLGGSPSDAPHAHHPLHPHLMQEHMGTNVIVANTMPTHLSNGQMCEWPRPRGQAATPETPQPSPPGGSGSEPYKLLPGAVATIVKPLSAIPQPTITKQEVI
Nuclear receptor subfamily 4 group A member 2 (Homo sapiens), sequence (P43354 whole entry, looked up, the tested form may be a part): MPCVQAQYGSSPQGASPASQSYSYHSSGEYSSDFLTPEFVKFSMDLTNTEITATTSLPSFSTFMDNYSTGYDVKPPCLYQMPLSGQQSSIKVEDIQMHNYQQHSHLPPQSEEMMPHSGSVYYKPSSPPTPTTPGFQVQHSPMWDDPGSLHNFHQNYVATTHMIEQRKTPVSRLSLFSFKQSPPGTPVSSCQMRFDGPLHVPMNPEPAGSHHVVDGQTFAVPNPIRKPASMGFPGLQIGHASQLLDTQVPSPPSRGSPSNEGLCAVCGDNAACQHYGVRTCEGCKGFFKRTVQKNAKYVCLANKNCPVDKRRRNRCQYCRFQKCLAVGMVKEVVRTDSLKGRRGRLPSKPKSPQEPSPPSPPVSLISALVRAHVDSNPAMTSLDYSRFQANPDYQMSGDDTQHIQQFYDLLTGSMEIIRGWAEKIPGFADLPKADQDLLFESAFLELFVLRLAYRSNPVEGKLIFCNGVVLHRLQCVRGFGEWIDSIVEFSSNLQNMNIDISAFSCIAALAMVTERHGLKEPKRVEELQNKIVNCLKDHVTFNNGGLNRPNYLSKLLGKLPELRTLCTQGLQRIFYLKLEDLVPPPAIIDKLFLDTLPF
Myc proto-oncogene protein (Homo sapiens), sequence (P01106 whole entry, looked up, the tested form may be a part): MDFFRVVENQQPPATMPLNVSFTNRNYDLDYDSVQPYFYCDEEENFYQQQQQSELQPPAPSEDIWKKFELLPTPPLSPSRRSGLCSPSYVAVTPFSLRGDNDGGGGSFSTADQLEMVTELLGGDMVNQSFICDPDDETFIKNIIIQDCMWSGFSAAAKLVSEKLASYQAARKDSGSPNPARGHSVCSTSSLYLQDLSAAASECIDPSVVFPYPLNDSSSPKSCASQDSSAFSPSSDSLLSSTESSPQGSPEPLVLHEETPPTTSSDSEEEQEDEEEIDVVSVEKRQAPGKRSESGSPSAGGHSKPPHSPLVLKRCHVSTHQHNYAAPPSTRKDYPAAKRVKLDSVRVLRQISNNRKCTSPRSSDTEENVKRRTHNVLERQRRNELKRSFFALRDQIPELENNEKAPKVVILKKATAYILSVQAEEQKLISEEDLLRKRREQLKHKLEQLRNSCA
Nuclear respiratory factor 1 (Homo sapiens), sequence (Q16656 whole entry, looked up, the tested form may be a part): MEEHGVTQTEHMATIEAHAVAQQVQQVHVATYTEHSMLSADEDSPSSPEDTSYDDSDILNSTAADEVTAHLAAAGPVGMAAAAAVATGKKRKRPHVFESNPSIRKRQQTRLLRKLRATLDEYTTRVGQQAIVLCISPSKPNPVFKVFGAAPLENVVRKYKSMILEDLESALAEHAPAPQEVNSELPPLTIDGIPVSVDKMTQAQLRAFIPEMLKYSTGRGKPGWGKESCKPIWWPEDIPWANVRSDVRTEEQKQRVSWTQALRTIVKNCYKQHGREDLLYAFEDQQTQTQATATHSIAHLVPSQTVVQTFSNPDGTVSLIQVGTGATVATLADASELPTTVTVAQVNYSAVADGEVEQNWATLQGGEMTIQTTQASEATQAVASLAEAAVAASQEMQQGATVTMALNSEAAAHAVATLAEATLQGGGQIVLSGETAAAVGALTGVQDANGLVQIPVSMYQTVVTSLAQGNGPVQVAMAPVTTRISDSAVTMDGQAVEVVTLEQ
Transcriptional activator Myb (Homo sapiens), sequence (P10242 whole entry, looked up): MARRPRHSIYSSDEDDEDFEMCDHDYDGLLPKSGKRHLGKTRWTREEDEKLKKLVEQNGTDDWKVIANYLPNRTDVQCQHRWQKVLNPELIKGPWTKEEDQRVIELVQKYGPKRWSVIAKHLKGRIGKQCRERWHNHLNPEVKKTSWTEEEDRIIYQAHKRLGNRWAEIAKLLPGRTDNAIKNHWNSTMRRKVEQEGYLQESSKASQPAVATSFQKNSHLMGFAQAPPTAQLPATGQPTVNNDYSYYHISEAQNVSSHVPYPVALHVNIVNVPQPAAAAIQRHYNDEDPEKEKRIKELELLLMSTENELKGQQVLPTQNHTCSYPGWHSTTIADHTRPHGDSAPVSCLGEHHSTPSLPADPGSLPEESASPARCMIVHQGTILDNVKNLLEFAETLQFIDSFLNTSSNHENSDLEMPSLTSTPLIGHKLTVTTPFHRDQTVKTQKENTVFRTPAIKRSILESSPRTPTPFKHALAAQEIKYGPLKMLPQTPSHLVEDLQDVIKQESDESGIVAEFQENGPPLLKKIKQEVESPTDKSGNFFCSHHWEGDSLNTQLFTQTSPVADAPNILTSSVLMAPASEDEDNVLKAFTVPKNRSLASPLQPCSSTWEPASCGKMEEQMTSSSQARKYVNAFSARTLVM

On to `CCC(=O)OCc1ccccc1`, for which the call in assay [1], in [2], in assay [3], in assay [4], in assay [5] and in assay [6] was inactive. In addition, the compound was called inactive in assay [7], in assay [8], in assay [9], in assay [10], in assay [11] and in assay [12]. Besides, the outcome in [13] and in [14] was inactive.
A word on the AC50: it is the concentration giving half of the maximal activity seen. Regarding `CCCCc1ccc(N)cc1`, the outcome in assay [1], in assay [15], in [3], in assay [4], in assay [5] and in assay [6] was inactive. Also, the compound was called inactive in [16], in [17], in [7], in assay [18], in assay [9] and in assay [10]. Moreover, the AC50 in [8] is 27.2 µM (active).
For `C=CC(=O)OCC(O)COc1ccccc1` (stereo not given), the call in assay [1], in assay [19], in [15], in assay [3], in assay [5] and in assay [6] was inactive. The outcome in [16], in assay [17], in [7], in assay [9] and in assay [10] was inactive. In addition, the results for the AC50 in assay [18] and in [8] were 55.7 µM (active) and 26.2 µM (active), respectively.
For the compound `Cc1c(Cl)c(=O)oc2cc(O)ccc12`, the outcome in assay [1], in assay [19], in assay [4], in assay [5], in assay [16] and in assay [7] was inactive. In addition, the compound was called inactive in [18], in [9] and in [10]. For the same compound, the AC50 in assay [8] was 78.5 µM (active).
For `CN(C)c1ccc(O)c2c1C[C@H]1C[C@H]3[C@H](N(C)C)C(=O)C(C(N)=O)=C(O)[C@@]3(O)C(=O)C1=C2O`, the compound was called inactive in assay [1], in assay [19], in assay [5], in assay [6], in [16] and in assay [17]. For the same compound, the outcome in assay [7], in assay [18], in assay [8] and in assay [9] was inactive.
With `Cc1cccc(C)c1[N+](=O)[O-]`, the outcome in assay [1], in assay [19], in assay [15], in [3], in assay [4] and in assay [6] was inactive. Moreover, the call in [16], in assay [7], in [8] and in assay [9] was inactive.
Regarding `O=C(O)CCSCCC(=O)O`, the compound was classed as inactive in assay [1], in assay [19], in [15], in [4], in assay [6] and in [7]. The compound was called inactive in assay [9] and in assay [10].
`c1ccc2[nH]ccc2c1`: the compound was called inactive in assay [1], in [2], in [3], in assay [5], in [6] and in assay [16]. Besides, the compound was classed as inactive in [17], in assay [7], in assay [18], in assay [9] and in assay [10].
Consider `COC(=O)Cc1cccc2ccccc12`, for which the call in assay [1], in assay [2], in assay [3], in assay [6], in [16] and in [17] was inactive. Further, the compound was called inactive in assay [7], in assay [18], in assay [8] and in assay [10].
For the compound `CCCCCCCCCCCCCOS(=O)(=O)O`, the outcome in assay [1], in [19], in assay [3], in assay [6], in assay [16] and in [17] was inactive. Also, the compound was called inactive in assay [7], in assay [18], in [8], in assay [9] and in assay [10].

These data come from PubChem BioAssay (EPA / NIEHS).
